Source: PubChem BioAssay AID504725 (Broad Institute, 2011)
Entries with a potency or affinity are not part of this list. Calls of active or inactive are those of the source. How the calls were made is not given here.

Target: KSHV LANA C-terminal domain (residues 932-1162) binding to LBS DNA (UniProt O40947)
Test: KSHV LANA DNA-binding disruption – biochemical, fluorescence polarization, cherry-picked samples, dose response (AID 504725)

Structure (SMILES)	outcome
COc1ccc(NS(=O)(=O)c2ccc(C)c(C(=O)N(C)Cc3ccc(OC)cc3OC)c2)cc1	inactive
Cc1ccc(NS(=O)(=O)c2ccc(C(=O)NCCCN3CCCC3=O)cc2)cc1	inactive
CN(C)C(=O)c1ccc(NC(=O)COC(=O)C2(c3ccccc3)CCCC2)cc1	inactive
CCOC(=O)c1ccccc1Nc1cc(C)nc2nc(C)nn12	inactive
CC(/C=C1\SC(=S)N(CCCC(=O)Nc2ccc(C(=O)O)cc2)C1=O)=C\c1ccccc1	inactive
O=C(c1cccc(S(=O)(=O)NCc2ccccc2)c1)N1CCN(c2ccccc2Cl)CC1	inactive
Cc1ccc(NC(=O)c2ccc(Cl)c(S(=O)(=O)N3CCc4ccccc43)c2)nc1	inactive
COc1ccc(C2c3ccc(O)cc3Oc3ncn(CCCO)c(=N)c32)cc1OC (stereo not drawn)	inactive
NC1=NC[C@@H](Cc2ccc(O)cc2)N1CCc1cc(C(F)(F)F)cc(C(F)(F)F)c1	inactive
CCNC(=O)COC(=O)c1cccc(Br)c1	inactive
COC(=O)c1ccccc1OCC(=O)N1CCN(c2ccc(Cl)cc2)CC1	inactive
CCCC1(C2CCCC2)NC(=O)NC1=O (stereo not drawn)	inactive
Cc1cc(C(F)(F)F)c2c(N)c(C(=O)Nc3cc(C)on3)sc2n1	inactive
CCN(CC)S(=O)(=O)N1CCN(S(=O)(=O)N2CCOCC2)CC1	inactive
Cc1cc(C)nc(SCC(=O)N/N=C/c2cc(C)n(-c3ccccc3C)c2C)n1	inactive
O=C(Nc1ccccc1F)c1coc(=O)c(Br)c1	inactive
COc1ccc(N=Nc2nc3ccc(Br)cc3n2C)cc1	inactive
Cc1c(N)cc(S(=O)(=O)O)cc1NC(=O)c1cccc([N+](=O)[O-])c1	inactive
